Source: PubChem BioAssay
TEAD-YAP inh: TEAD-YAP interaction inhibition; HEK-TIYL cells, TEAD-Gal4/YAP UAS-luciferase luminescence; AID 1259422; actives 1.4% (n = 640,000); inhibition, % at 9.12 µM; in the data active = inhibition above about 32%;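 note: 0% = median of test compound wells and 100% = reference inhibitor wells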
MITF primary: inhibitors of human MITF; actives 0.91% (n = 650,000); inhibition, % at 2.6 µM; O75030; AlphaScreen MITF homodimerization, bead proximity signal; in the data active = inhibition above about 50%;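 note: 0% = vehicle wells with protein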
FBW7 activator: activators of human E3 ligase FBW7; AlphaScreen FBW7–phospho-cyclin E peptide binding, activator screen; normalized activity (activation), % at 26.1 µM; actives 0.13% (n = 650,000); in the data active = normalized activity above about 1.9%;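 note: purified mutant Fbw7 with reduced substrate affinity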
GPR151 activ: activates the human receptor GPR151; activation, % at 11.2 µM; PathHunter beta-arrestin GPR151 cells, luminescence; actives 1% (n = 650,000); Q8TDV0; AID 1508602; in the data active = activation above about 4.9%;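 note: 0% = median of compound wells and 100% = cells with positive control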
Target sequence (Q8TDV0 whole entry, looked up): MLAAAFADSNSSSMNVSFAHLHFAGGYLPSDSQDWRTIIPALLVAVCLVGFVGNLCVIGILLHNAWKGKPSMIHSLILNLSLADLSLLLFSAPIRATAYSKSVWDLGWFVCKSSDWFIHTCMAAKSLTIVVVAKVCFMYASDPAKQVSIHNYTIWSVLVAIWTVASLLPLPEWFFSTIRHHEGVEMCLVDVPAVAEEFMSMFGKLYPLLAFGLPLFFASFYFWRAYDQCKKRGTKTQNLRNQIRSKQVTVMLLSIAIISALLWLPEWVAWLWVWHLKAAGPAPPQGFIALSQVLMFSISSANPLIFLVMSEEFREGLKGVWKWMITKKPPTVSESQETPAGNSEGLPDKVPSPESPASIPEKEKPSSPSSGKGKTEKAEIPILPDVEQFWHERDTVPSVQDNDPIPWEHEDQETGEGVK
GPR151 confirm: confirmation of human GPR151 activators. shares compounds with GPR151 activ. GPR151 PathHunter beta-arrestin cells, luminescence, 90 min; % of EA-reagent control over plate median. activation, % at 11.2 µM. 6,700 tested, under 10 active;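 active = mean percent activation across replicates above the confirmation screen cutoff of 4.91%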
GPR119 counter: counter-screen for GPR151 activators: effect on human GPR119. shares compounds with GPR151 activ. GPR119 PathHunter beta-arrestin cells, luminescence, 90 min; 0 = compound-well median, 100 = enzyme-acceptor control. activation, % at 11.2 µM. actives 0.3% (n = 6,700);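 active = mean percent activation in the counterscreen above 29.09%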;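 note: counterscreen on off-target GPR119 to flag nonselective hits from the GPR151 activator screen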
* = called active by the depositor; . = no result shown. The list is not random: actives were taken first. Their share in the collection is about 3.5%.

SMILES	TEAD-YAP inh	MITF primary	FBW7 activator	GPR151 activ	GPR151 confirm	GPR119 counter
C/C(CCc1ccc2c(c1)OCO2)=N\N=C(/N)SC1CC(=O)N(c2ccccc2)C1=O (stereo not drawn)	-4	13	0	6.1*	0	-13
O=C(Nc1ccc2oc(=O)ccc2c1)c1ccc([N+](=O)[O-])cc1Cl	16	6	0	9.0*	1	-4
COc1cccc(C(=O)Nc2ccc3nc(SC)sc3c2)c1	-34	2	0	-7	.	.
O=C(COC(=O)c1cc(O)c(O)c(O)c1)NC1CCCc2ccccc21 (stereo not drawn)	8	32	0	-1	.	.
Cc1cccc(NC(=O)c2cnn(-c3ccccc3)c2NC(=O)c2cccc(C)c2)c1	-6	2	0	0	.	.
O=C(Nc1ccc2[nH]ncc2c1)C1CCN(C(=O)Nc2ccc(Cl)cc2)C1 (stereo not drawn)	-10	-13	0	0	.	.
COc1ccc(C(=O)Cn2c(N3CCOCC3)nc3c2c(=O)n(C)c(=O)n3C)cc1OC	5	10	0	0	.	.
O=C(CNC(=O)c1ccccc1)NCC(=O)N/N=C/c1ccco1	10	-3	0	0	.	.
Cc1cccc(-c2cc(C(=O)Nc3ccc(F)c([N+](=O)[O-])c3)c3ccccc3n2)c1	-7	-7	0	5.7*	1	18
Fc1ccc2c(c1)nc(NC1CCCCC1)c1nccn12	2	0	0	5.1*	-1	-2
CN1CCN(C(=S)NC2CCCCC2)CC1	2	-1	0	-2	.	.
CN(CC(=O)NC1CCCc2ccccc21)S(=O)(=O)c1ccc(Br)s1 (stereo not drawn)	1	1	0	11*	0	-4
N/C(=N\N=C\c1ccc2c(c1)OCO2)SC1CC(=O)N(c2ccc(C(=O)O)cc2)C1=O (stereo not drawn)	6	15	0	1	.	.
Cc1ccc(Cl)c2c1NC(=O)C21SCCS1	-8	3	0	8.6*	-1	2
COc1ccc(CCNS(=O)(=O)c2ccc(S(=O)(=O)N3CCOCC3)cc2)cc1	5	5	0	5.6*	1	2
CCn1c(SCC(=O)c2ccccc2)nc2c(c1=O)SC(C)C2 (stereo not drawn)	10	7	0	5.3*	0	5
Cc1[nH]c2c(C(=O)N3CCC4(CC3)CC4C(=O)NCCn3ccnc3)cccc2c1C (stereo not drawn)	-1	22	0	3	.	.
COC(=O)C1=C(C)NC(=S)NC1c1ccccc1OC (stereo not drawn)	2	-15	0	5.6*	0	-4
O=C(CSCCc1ccccn1)Nc1ccc(I)cc1	-25	-14	0	5.7*	0	4
CC1CCCCN1S(=O)(=O)c1cc([N+](=O)[O-])ccc1Cl (stereo not drawn)	-4	-4	0	0	.	.
CCCCC1CCC(C(=O)Nc2c3c(nn2-c2cccc(C)c2C)CS(=O)(=O)C3)CC1 (stereo not drawn)	6	-1	0	1	.	.
O=C(Nc1ccc2c(c1)OCCO2)c1cc(=O)c(OCc2ccccc2)c[nH]1	4	-1	0	8.1*	0	-1
COc1cc2c(cc1C1NC(=S)NC(C)=C1C(=O)N(C)C)CCCC2 (stereo not drawn)	6	0	0	8.9*	0	-2
COc1cccc(-c2nc3sc4c(c3c(=O)n2CC(=O)Nc2ccc(OC)c(OC)c2)CCCC4)c1	6	3	0	1	.	.
Cc1cc(C(=O)N(CC#N)CC#N)ccc1[N+](=O)[O-]	-8	-6	0	7.7*	0	5
CC(C)OC(=O)CC(NC(=O)OC(C)(C)C)c1ccccc1 (stereo not drawn)	.	10	0	8.1*	0	7
O=C(CN1C(=O)CC(c2ccco2)Sc2ccccc21)Nc1ccc(F)cc1F (stereo not drawn)	15	16	0	7.5*	1	0
CC(C)(C)N1C(=O)c2ccc(C(=O)Nc3ccc([N+](=O)[O-])cc3Cl)cc2C1=O	4	4	0	6.6*	0	0
CC1(c2ccc3c(c2)OCCO3)NC(=O)N(Cc2cc(=O)oc3cc4c(cc23)CCC4)C1=O (stereo not drawn)	0	4	0	6.7*	0	0
